For assay [1], the target named is Cytochrome P450 2C19 (Homo sapiens) (UniProt P33261). Description: Cytochrome P450 Family 2 Subfamily C Member 19 (CYP2C19) small molecule antagonists: luciferase reporter qHTS assay (AID 1671197). Note: nearly all actives have a fitted effect of over 65% in size. The procedure, abridged:
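Enzyme-substrate mix with proluciferin substrate (P450-Glo CYP2C19 system) preincubated with compounds 10 min at room temperature; NADPH regeneration solution added, 37C for 1 h; detection reagent stops reaction, luminescence read after 20 min. Ketoconazole positive control.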
(In general: A reporter such as luciferase makes a cellular process visible.)

For assay [2], the target named is Cytochrome P450 2C9 (Homo sapiens) (UniProt P11712). As to the kind of experiment: Cytochrome P450 Family 2 Subfamily C Member 9 (CYP2C9) small molecule antagonists: luciferase reporter qHTS assay (AID 1671198). Note: nearly all actives have a fitted effect of over 50% in size. The procedure, abridged:
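CYP2C9 activity was measured with a P450-Glo proluciferin substrate. Enzyme–substrate mix was held with compound for 10 min at room temperature, then NADPH regeneration solution was added for 1 h at 37C. Luciferin product was read as luminescence.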

Assay [3] addresses Cytochrome P450 1A2 (Homo sapiens) (UniProt P05177). Description: Cytochrome P450 Family 1 Subfamily A Member 2 (CYP1A2) small molecule antagonists: luciferase reporter qHTS assay (AID 1671199). Note: nearly all actives have a fitted effect of over 50% in size. The procedure, abridged:
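Enzymatic CYP1A2 assay, human, luminescent: 10 min compound–enzyme–substrate preincubation, 1 h NADPH-dependent turnover, 20 min detection step, room temperature throughout. Reduced light indicates lower CYP1A2 activity.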

In assay [4] the target is Voltage-gated inwardly rectifying potassium channel KCNH2 (Homo sapiens) (UniProt Q12809). As to the kind of experiment: Human Ether-a-go-go-Related Gene (hERG) channel small molecule antagonists: fluorescence cell-based qHTS assay (AID 1671200). Note: nearly all actives have a fitted effect of over 50% in size. The procedure, abridged: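 Channel function was assessed by thallium flux. Cells seeded the previous day and kept at 37 C took up FluxOR II dye over 1 h in the dark at room temperature, then sat another 10 min before stimulation.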
Voltage-gated inwardly rectifying potassium channel KCNH2 (Homo sapiens), sequence (Q12809 whole entry, looked up): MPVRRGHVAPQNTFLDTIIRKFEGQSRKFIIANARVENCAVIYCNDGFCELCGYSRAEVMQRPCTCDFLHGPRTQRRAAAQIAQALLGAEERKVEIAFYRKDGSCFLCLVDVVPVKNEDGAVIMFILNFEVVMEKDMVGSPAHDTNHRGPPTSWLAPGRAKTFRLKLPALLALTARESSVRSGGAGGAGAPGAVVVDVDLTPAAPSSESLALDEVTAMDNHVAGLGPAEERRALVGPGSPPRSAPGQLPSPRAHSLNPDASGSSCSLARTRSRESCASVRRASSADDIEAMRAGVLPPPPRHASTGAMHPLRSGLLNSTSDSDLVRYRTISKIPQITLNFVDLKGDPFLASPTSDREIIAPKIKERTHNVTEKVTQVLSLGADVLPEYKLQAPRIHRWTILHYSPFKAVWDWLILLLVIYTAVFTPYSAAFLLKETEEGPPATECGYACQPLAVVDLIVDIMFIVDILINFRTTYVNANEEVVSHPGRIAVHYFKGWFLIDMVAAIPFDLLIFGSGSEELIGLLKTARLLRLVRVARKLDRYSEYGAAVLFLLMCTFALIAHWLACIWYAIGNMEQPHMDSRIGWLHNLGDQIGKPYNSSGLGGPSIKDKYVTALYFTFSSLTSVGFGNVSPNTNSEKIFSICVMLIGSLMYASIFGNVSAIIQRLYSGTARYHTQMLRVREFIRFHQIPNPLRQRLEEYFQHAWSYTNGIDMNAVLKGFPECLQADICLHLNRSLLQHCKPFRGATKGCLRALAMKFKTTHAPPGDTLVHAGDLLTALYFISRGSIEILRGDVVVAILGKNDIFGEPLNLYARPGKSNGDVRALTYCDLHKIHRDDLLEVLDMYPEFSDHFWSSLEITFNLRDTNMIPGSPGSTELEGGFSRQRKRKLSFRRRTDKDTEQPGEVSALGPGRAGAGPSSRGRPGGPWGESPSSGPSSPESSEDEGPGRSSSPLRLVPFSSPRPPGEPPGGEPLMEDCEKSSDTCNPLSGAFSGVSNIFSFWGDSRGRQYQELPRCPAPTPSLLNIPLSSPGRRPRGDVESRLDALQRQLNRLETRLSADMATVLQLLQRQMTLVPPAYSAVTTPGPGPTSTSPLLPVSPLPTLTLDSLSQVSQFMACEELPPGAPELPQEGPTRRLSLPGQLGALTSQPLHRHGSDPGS

Assay [5] addresses Cytochrome P450 3A4 (Homo sapiens) (UniProt P08684). Description: Cytochrome P450 Family 3 Subfamily A Member 4 (CYP3A4) small molecule antagonists: luciferase reporter qHTS assay (AID 1671201). Note: nearly all actives have a fitted effect of over 50% in size. In a few lines:
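Compounds in DMSO were pin-transferred onto CYP3A4 enzyme-substrate mix and held 10 min at room temperature. NADPH regenerating solution started the reaction for 1 h; luciferin detection reagent stopped it, and luminescence was read after 20 min.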

Several values for one entry are separate records, joined by “and”; a condition that tells them apart may be missing. Equal entries are not always repeated. Records with an inconclusive call do not appear. A structure can be active in one record and inactive in another. Activity calls are given as the source filed them. Calls come from the whole dose curve; as a rule, active = well fitted curve in the direction sought with a large enough effect in the repeat runs; inconclusive = weak or mixed curves; inactive = no such curve, though single readings can be large; an effect the other way counts as inactive or inconclusive.
Potency is the fitted concentration of half-maximal effect.

Cytochrome P450 2C9 (Homo sapiens), sequence (P11712 whole entry, looked up): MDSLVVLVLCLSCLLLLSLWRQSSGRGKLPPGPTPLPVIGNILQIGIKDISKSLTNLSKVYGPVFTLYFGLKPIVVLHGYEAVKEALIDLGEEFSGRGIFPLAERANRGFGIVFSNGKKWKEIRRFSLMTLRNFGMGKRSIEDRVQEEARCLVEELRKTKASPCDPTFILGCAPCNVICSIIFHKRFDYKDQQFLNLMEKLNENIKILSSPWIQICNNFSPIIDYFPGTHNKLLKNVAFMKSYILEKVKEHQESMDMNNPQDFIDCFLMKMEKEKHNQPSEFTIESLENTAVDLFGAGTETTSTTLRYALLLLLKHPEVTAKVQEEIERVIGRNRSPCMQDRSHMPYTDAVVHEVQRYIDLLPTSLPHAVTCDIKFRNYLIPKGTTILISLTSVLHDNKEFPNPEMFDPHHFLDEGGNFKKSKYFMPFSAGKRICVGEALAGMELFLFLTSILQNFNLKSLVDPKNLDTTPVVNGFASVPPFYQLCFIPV
Cytochrome P450 1A2 (Homo sapiens), sequence (P05177 whole entry, looked up): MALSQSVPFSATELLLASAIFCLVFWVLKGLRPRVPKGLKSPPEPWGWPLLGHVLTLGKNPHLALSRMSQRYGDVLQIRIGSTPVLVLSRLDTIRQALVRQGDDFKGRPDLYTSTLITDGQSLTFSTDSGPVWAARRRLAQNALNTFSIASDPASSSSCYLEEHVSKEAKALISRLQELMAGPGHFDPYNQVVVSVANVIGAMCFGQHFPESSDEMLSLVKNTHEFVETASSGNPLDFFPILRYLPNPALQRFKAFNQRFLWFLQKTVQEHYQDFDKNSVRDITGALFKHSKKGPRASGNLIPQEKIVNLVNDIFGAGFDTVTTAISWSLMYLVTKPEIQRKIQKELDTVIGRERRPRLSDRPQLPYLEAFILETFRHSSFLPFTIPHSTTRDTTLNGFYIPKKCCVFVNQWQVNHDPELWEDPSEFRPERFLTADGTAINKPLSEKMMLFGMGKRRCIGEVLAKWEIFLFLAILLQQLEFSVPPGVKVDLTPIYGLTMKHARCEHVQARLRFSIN
Cytochrome P450 2C19 (Homo sapiens), sequence (P33261 whole entry, looked up): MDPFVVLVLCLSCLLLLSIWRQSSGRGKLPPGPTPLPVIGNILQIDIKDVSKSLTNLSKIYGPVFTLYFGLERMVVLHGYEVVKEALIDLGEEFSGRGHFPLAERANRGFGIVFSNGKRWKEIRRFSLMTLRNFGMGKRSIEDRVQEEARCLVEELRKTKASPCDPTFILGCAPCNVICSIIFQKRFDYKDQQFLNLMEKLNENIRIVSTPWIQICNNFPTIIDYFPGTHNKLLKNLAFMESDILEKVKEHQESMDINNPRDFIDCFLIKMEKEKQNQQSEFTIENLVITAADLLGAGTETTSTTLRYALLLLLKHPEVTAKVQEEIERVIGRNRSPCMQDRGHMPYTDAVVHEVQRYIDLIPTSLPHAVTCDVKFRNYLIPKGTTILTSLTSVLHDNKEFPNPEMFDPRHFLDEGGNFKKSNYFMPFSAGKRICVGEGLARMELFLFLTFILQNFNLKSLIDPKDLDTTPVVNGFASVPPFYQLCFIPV
Cytochrome P450 3A4 (Homo sapiens), sequence (P08684 whole entry, looked up): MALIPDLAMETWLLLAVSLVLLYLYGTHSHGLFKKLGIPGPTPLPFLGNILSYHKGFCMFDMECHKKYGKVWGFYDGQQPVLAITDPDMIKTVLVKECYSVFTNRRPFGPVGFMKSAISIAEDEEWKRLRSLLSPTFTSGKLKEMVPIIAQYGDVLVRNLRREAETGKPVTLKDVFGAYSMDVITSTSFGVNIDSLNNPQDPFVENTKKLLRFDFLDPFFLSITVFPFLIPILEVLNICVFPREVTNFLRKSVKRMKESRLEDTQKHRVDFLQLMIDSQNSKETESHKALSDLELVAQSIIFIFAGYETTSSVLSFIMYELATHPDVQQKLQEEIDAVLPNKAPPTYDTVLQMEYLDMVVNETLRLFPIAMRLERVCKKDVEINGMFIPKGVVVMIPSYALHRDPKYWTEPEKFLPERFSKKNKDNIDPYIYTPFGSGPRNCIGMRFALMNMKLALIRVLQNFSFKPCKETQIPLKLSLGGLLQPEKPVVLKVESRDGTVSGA

Take `CCCCC(CC)CN=C(N)NC(N)=NCCCCCCN=C(N)NC(N)=NCC(CC)CCCC` (stereo not given): the results for the Potency in assay [1], in assay [2] and in assay [3] were 17.4 µM (active), 17.4 µM (active) and 32.3 µM (active), respectively. Also, the Potency entry in assay [4] is “inactive”.

Regarding `CCCCCCCC[P+](CCCCCCCC)(CCCCCCCC)CCCCCCCC`, the Potency in assay [1] is 7.06 µM (active); in assay [2], 22.3 µM (active); in assay [3] it was 39.7 µM (active); in assay [4], 154 nM (active); in assay [5], 0.445 µM (active).

`OCCN1CCN(CC/C=C2/c3ccccc3Sc3ccc(C(F)(F)F)cc32)CC1`: the results for the Potency in assay [1], in assay [3] and in assay [4] were 34.7 µM (active), 19.5 µM (active) and 2130 nM (active), respectively. For the same molecule, the Potency entry in assay [2] was “inactive”.

`CC(C)(C)CC(C)(C)c1ccc(O)c(Cc2ccc(Cl)cc2Cl)c1`: the Potency in assay [1] is 1.74 µM (active); in assay [2], 5.49 µM (active); in assay [3], 15.5 µM (active). In addition, the Potency result in assay [4] was “inactive”.

As to `C/C=C(\C)C(=O)OCc1ccccc1`, the Potency result in assay [1], in assay [2], in assay [4] and in assay [5] was “inactive” in each case. The Potency in assay [3] is 35.6 µM (active).

For `O=C(Nc1cccc([N+](=O)[O-])c1)c1cc2ccccc2cc1O`, the Potency in assay [1] is 79.6 µM (active); in assay [2], 17.8 µM (active); in assay [3], 3.56 µM (active). The Potency result in assay [4] is “inactive”.

Consider `CC(=O)OCC(C)OC(C)=O` (stereo not given), for which the Potency result in assay [1], in assay [2], in assay [3] and in assay [4] was “inactive” each time.

Turning to `O=S1(=O)CC(Cl)(Cl)C(Cl)(Cl)C1`, the Potency was 35.6 µM (active) in assay [1], 22.4 µM (active) in assay [2], 22.4 µM (active) in assay [3] and 25.2 µM (active) in assay [5]. Further, the Potency result in assay [4] was “inactive”.

As for `CCCC/C=C/CCCCO`, the Potency result in assay [1], in assay [3], in assay [4] and in assay [5] was “inactive” in each case. In assay [2], the Potency was 71 µM (active).

As to `Clc1ccc2n[nH]nc2c1`, the Potency entry in assay [1], in assay [2] and in assay [4] was “inactive” each time.

Turning to `Cc1cc(O)c(C(C)(C)C)cc1Sc1cc(C(C)(C)C)c(O)cc1C`, the Potency was 0.398 µM (active) in assay [1], 2.51 µM (active) in assay [2], 39.8 µM (active) in assay [3] and 5.63 µM (active) in assay [5]. Also, the Potency entry in assay [4] was “inactive”.

With `[Cl][Bi]([Cl])([c]1ccccc1)([c]1ccccc1)[c]1ccccc1`, the Potency was 0.445 µM (active) in assay [1]; 1.12 µM (active) in assay [2]; 19.9 µM (active) in assay [3]; 13700 nM (active) in assay [4]; 8.88 µM (active) in assay [5].

On to `Oc1ccc(C2(c3ccc(O)cc3)CC3CC2C2CCCC32)cc1` (stereo not given), for which the Potency in assay [1] is 30.5 µM (active); in assay [2] it was 38.4 µM (active). For the same molecule, the Potency entry in assay [4] was “inactive”.

For `O=C(Oc1cccc2cccnc12)c1ccccc1`, the Potency result in assay [1], in assay [2], in assay [4] and in assay [5] was “inactive” in each case. In assay [3], the Potency is 17.4 µM (active).

On to `Clc1ccccc1C(c1ccccc1)(c1ccccc1)n1ccnc1`, for which the Potency is 3.99 µM (active) and 2.45 µM (active) in assay [1]; 1.12 µM (active) and 1.1 µM (active) in assay [2]; 19.5 µM (active) and 16.9 µM (active) in assay [4].

For the molecule `CCCCc1oc2ccc(NS(C)(=O)=O)cc2c1C(=O)c1ccc(OCCCN(CCCC)CCCC)cc1`, the values for the Potency in assay [1], in assay [2] and in assay [4] were 9.77 µM (active), 34.7 µM (active) and 848 nM (active), respectively. Moreover, the Potency result in assay [3] and in assay [5] was “inactive” each time.

For the molecule `Clc1ccc2nsnc2c1NC1=NCCN1`, the Potency result in assay [1], in assay [2], in assay [3], in assay [4] and in assay [5] was “inactive” in each case.

`COc1cc(/C=C/C(=O)O[C@H]2CC[C@]34C[C@]35CC[C@]3(C)[C@@H]([C@H](C)CCC=C(C)C)CC[C@@]3(C)[C@@H]5CC[C@H]4C2(C)C)ccc1O`: the Potency result in assay [1], in assay [2], in assay [4] and in assay [5] was “inactive” in each case.

For the molecule `CCCCCCCC[N+](CCCCCCCC)(CCCCCCCC)CCCCCCCC`, the Potency in assay [1] is 22.4 µM (active); in assay [2] it was 35.5 µM (active); in assay [3] it was 70.9 µM (active); in assay [4], 690 nM (active); in assay [5] it was 1.59 µM (active).

Regarding `CN(C)[C@@H]1C(=O)C(C(N)=O)=C(O)[C@@]2(O)C(=O)C3=C(O)c4c(O)cccc4C[C@H]3C[C@@H]12`, the Potency result in assay [1], in assay [2], in assay [3], in assay [4] and in assay [5] was “inactive” each time.

For the molecule `Nc1ccc(N)c2ccccc12`, the Potency was 3.17 µM (active) in assay [1], 3.99 µM (active) in assay [2], 2.52 µM (active) in assay [3] and 3.55 µM (active) in assay [5]. Also, the Potency result in assay [4] was “inactive”.

In the case of `CCCCCCCCCCCC[N+](C)(C)CCCCCCCCCCCC`, the Potency in assay [1] was 35.6 µM (active); in assay [2] it was 22.4 µM (active); in assay [3], 71 µM (active); in assay [5] it was 35.6 µM (active).

Turning to `CC(C)(C)CC(C)(C)c1ccc(OCCOCC[N+](C)(C)Cc2ccccc2)cc1`, the Potency entry in assay [1], in assay [3] and in assay [5] was “inactive” in each case. Also, in assay [2], the Potency is 79.6 µM (active) and inactive.

As to `C=CC(=O)OCC(CO)(COCC(COC(=O)C=C)(COC(=O)C=C)COC(=O)C=C)COC(=O)C=C`, the Potency in assay [1] is 7.87 µM (active); in assay [2], 7.02 µM (active); in assay [5], 0.395 µM (active). Besides, the Potency result in assay [3] was “inactive”.

As to `OC1(c2ccc(Cl)c(C(F)(F)F)c2)CCN(CCCC(c2ccc(F)cc2)c2ccc(F)cc2)CC1`, the Potency was 15.5 µM (active) in assay [1], 8.71 µM (active) in assay [2] and 239 nM (active) in assay [4].

For the molecule `NC(=NCCCCCCN=C(N)/N=C(\N)Nc1ccc(Cl)cc1)/N=C(\N)Nc1ccc(Cl)cc1`, the figures for the Potency in assay [1] and in assay [2] were 22.3 µM (active) [middle of 5 runs] and 25.1 µM (active) [middle of 5 runs], respectively. In addition, in assay [4], the Potency entry was “inactive”.

Regarding `CCCCCCCCn1sc(Cl)c(Cl)c1=O`, the Potency in assay [1] was 6.33 µM (active); in assay [2] it was 3.17 µM (active); in assay [3], 11.2 µM (active); in assay [4], 12300 nM (active); in assay [5], 20 µM (active).

As for `CCC1OCC(COc2ccc(Oc3ccccc3)cc2)O1` (stereo not given), the Potency is 17.8 µM (active) in assay [1], 28.3 µM (active) in assay [2] and 25.2 µM (active) in assay [3]. In assay [5], the Potency result is “inactive”.

The values above are taken from PubChem BioAssay (Tox21).
